For 39 sequences, ETS1 binding intensity results are on record in the supplement of paper PMC10681739.

For this experiment, the target named is T1, ETS1 (UniProt P14921).
T1 sequence: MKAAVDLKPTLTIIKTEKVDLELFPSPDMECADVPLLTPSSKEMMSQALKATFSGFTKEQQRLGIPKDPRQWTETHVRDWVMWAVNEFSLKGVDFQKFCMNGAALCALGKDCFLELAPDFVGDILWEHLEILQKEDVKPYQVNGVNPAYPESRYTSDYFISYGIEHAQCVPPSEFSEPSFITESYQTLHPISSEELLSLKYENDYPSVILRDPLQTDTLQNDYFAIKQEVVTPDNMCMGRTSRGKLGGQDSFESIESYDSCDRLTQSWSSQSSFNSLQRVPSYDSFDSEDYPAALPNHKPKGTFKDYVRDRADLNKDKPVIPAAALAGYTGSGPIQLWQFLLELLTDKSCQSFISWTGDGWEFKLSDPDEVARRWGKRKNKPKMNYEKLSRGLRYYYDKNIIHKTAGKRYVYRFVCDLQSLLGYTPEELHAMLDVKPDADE
Nature of the experiment: ETS1 binding intensity (PBM fluorescence), ETS1 alone (arbitrary fluorescence units); higher = stronger binding. As to conditions: ETS1 concentration 1 nM; RUNX1 concentration 0 nM.
CCCCCACATCCTGTTTGGTTTGTGGGACACCTCAAC: the ETS1 binding intensity amounted to 2100.
For TGCGCCGCGGAACCCGGAAGTGGTCACGGAGCTCGG, the ETS1 binding intensity was 10600.
For CCACCCACTTCCTGCCCTAGCTAGTGTGGTATTTTT, the ETS1 binding intensity was determined as 1050.
Sequence GCCTGCACCCTAGTTCCGGTGTGGGTGGAGGGGCCG displayed an ETS1 binding intensity of 1040.
Sequence ACTTACAAAGGAAGTGACAGAACCACAGAAAAGACC displayed an ETS1 binding intensity of 1230.
As to GGAGGGGCTGGCCGGAAGTGAACCGCAGAGCACGCT, the ETS1 binding intensity was 11600.
On to GAAGTGAGGTCAGGATGTGGTGGGTGACCCCTGAAA, for which the ETS1 binding intensity was determined as 911.
Regarding CCAGAGGGCGGAAGTGGGAGCTGCGACCGCGCTCCC, the ETS1 binding intensity was found to be 3670.
As to CATCAAGTATTTCCTCACGCAAGCAACCGCATCCAT, the ETS1 binding intensity was 392.
AGGCGCCGGAAAAACTACATCTCCCACAATCCTCGG came in with an ETS1 binding intensity of 484.
TGCAATCAGGAAGCCTGCCCCTCTAGAACCACAAAA registered an ETS1 binding intensity of 540.
Sequence TACAGCTGGAACGTCCTGTGGTTAACATTCTGCTCT displayed an ETS1 binding intensity of 423.
Take GTCCCACGCGACTTCCTGCGGGAAACATGGCGGCAT: the ETS1 binding intensity amounted to 1520.
In turn, ATCTTCCGTAGCAGTCAGGTGTTTTGTGGTTTGCAG yielded an ETS1 binding intensity of 460.
On to CCCCACATCCGGGGGCCGGGGCCGGGCTGTGGGCTT, for which the ETS1 binding intensity was 524.
As for AGCCAACAGGAAGCTGCAGAGACTAAACCACAGCAA, the figure is 1150; as for TCTGTTCTTCCTTTTCCTGTGCGGTGTGCCCCAAAC, 628.
Sequence AATATACGGTGAGGATGTGGGCAAAAAACAAAGAGG had an ETS1 binding intensity of 1060.
As for CCTGCCTTCCGTCTTCCAGGCAGAACCACAGAGAGG, the figure is 432; as for TGCGCCGGGAGGAAGGGCTCCAAAACCACAGGGCGG, 411.
As to ACATTTCCTTTTGGTATTTAAAGTAACCACACAGAA, the ETS1 binding intensity was determined as 495.
ACCTGTGTTCTGGCAGGATGTGGTTGACCTCAGCAG had an ETS1 binding intensity of 4140.
Turning to CGATGCTTCCGGCCTCCTATTGGGTGGTTTCTTGGC, the ETS1 binding intensity amounted to 895.
For AATGGGCTTGGTTTCCTGTGGGTTTGTAGCTTTGTA the value was 519.
AGCACCCGGAAGTCGGAGCTGCGCACGCACCGCGGG gave an ETS1 binding intensity of 2180.
Sequence CCGCTGACATCCGCTTGGCCTGCGGCTTCTTTCTGT displayed an ETS1 binding intensity of 715.
Turning to AGGCCTCGCTTCCTCTCCTGACCACACCCTGCAGCT, the ETS1 binding intensity came out at 446.
As for AAACTCCCCCACTTCCGCCCACAGCCCTCTGGGCTT, the ETS1 binding intensity was 2010.
With GACTCCCTCAGCGGATGCGGGTGCTGCTGCTGCTGC, the ETS1 binding intensity is 1290.
The sequence TCTTGAGGGTCAGGATGTGGTGAGGCCAGAGAAGGC displayed an ETS1 binding intensity of 951.
In turn, CTCACTTCCCCGGCAGCTCCCTCGCCCCGACCGCAG gave an ETS1 binding intensity of 406.
TGGCTGCCACTGAGAGGATGTGGTGACAGAGGTGGG came in with an ETS1 binding intensity of 1700.
As for CCGCGCACCCGGAACTACCTCCCGACCCGCATCCCC, the figure is 562; as for TCAGAACCAGGAAACTGAAGGCGGTTACTCCACATA, 526; as for ATCATCTAGGAGACAGGATGTGGTTAGGGTGTTAAA, 6360.
For TTTTTAAGGTCAGGATGTGGGCACATCTAAGGGGCA the value was 1330.
For GCACTTCCGGAGCCGGGCGTCTACAGACCGCGGCCA the value was 868.
In turn, GCCCCAGCCCCCGGATGTGGTGACAGAATCGATACT had an ETS1 binding intensity of 3220.
For GGCCGTTCTTCCGCCTGCAGGGTGGTCAGCGGAGGT the value was 571.
